Screen size: about 360,000 compounds; about 1,400 (0.39%) were called active. The full list was thinned out, with actives kept by preference. A number with no mark means an inactive call. Cut-off read from the data, not from the text of the source: active = inhibition above about 5% (passing the limit was not always enough); inactive = the rest.
Target: Tyrosine-protein kinase ABL1 (Homo sapiens) + Ras and Rab interactor 1 (Homo sapiens) (UniProt P00519+Q13671)
Assay: disruptors of human Abl and Rin1 association – biochemical, TR-FRET, primary screen (AID 588664)
Settings: TR-FRET Rin1/Abl binding, at 7.35 µM, hits give high values

Sequence of Tyrosine-protein kinase ABL1 (Homo sapiens) + Ras and Rab interactor 1 (Homo sapiens) (P00519 whole entry, looked up): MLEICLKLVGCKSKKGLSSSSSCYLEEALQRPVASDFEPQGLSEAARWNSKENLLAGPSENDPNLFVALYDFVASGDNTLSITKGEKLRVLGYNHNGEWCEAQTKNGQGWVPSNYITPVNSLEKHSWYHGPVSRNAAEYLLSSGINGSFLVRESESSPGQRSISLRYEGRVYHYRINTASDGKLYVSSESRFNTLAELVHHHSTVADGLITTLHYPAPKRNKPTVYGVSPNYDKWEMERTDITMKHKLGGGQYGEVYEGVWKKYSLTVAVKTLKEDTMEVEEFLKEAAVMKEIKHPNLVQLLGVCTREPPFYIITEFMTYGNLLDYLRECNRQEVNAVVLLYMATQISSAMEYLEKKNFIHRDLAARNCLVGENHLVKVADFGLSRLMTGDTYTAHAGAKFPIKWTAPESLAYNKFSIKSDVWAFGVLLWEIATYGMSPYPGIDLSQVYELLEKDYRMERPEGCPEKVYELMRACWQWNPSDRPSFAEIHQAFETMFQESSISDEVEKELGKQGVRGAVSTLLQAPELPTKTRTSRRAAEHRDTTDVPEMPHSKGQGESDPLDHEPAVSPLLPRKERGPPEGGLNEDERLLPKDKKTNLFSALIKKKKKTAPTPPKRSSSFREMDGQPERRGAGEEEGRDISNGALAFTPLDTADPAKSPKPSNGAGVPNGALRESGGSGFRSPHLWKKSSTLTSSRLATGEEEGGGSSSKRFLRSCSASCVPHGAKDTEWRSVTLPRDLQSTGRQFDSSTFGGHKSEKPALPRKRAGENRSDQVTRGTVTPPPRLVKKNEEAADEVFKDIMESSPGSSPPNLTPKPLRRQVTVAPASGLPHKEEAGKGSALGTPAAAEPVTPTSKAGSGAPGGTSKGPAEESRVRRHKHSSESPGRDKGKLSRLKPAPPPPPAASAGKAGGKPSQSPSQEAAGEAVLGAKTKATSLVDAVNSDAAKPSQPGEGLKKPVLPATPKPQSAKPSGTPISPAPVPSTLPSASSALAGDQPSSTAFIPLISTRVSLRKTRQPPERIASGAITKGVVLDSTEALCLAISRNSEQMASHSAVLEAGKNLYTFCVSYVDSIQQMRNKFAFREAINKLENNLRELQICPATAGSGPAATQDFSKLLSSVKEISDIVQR
Sequence of Tyrosine-protein kinase ABL1 (Homo sapiens) + Ras and Rab interactor 1 (Homo sapiens) (Q13671 whole entry, looked up): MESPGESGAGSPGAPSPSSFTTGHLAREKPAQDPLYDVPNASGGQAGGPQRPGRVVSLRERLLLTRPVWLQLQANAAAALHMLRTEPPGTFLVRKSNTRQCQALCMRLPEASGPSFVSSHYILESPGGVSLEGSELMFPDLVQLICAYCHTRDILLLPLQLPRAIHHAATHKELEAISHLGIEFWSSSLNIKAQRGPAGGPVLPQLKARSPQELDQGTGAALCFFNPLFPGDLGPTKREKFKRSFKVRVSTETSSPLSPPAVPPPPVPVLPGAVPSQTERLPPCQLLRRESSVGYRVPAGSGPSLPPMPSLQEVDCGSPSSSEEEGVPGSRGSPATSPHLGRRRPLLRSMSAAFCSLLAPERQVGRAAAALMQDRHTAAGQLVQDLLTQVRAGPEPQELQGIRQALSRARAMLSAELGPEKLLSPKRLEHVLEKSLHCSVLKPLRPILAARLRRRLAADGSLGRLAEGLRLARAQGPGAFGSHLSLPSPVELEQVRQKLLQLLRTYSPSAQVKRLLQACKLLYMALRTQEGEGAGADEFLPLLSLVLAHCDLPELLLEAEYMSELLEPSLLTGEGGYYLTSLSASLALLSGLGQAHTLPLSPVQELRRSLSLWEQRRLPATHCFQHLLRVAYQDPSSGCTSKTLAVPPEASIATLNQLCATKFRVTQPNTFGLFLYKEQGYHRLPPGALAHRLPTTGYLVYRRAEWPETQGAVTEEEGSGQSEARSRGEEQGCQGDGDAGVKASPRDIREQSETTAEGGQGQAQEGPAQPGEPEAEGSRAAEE

Compound	inhibition
O=c1[nH]c2ccccc2n1C1CCN(C(c2ccccc2)c2nnnn2Cc2ccccc2)CC1 (stereo not given)	-0.41%
COc1ccc(-n2nnnc2C(c2cccc3ccccc23)N2CCC(n3c(=O)[nH]c4ccccc43)CC2)cc1 (stereo not given)	0.78%
CCc1nnc(NS(=O)(=O)c2ccc(N=Cc3c(O)n(-c4ccccc4)c(=O)[nH]c3=O)cc2)s1	4.11%
COc1ccc2[nH]c3c(c2c1)CCN[C@H]3C	-0.17%
CSCCC(c1nnnn1C(C)(C)C)N1CCC(n2c(=O)[nH]c3ccccc32)CC1 (stereo not given)	19.1% (active)
